Results on 15 compounds are retold here after PubChem BioAssay (Tox21).

Assay [1] in a line: qHTS assay to identify small molecule agonists of the RXR signaling pathway - cell viability counter screen (AID 1159529). Note: nearly all actives have a fitted effect of over 50% in size. Note: potency is the fitted concentration of half-maximal effect. An outline of the steps: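 RXR-alpha-UAS-bla HEK 293T cells in medium with 2% charcoal-stripped FBS were pre-incubated 5 hr, then compound-treated 16 hr at 37 C. Viability was read by CellTiter-Glo luminescence in the same wells as the beta-lactamase assay, with tetraoctyl ammonium bromide as positive control.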
(In qHTS, concentration-response curves come from the screen itself.)

The nature of assay [2]: qHTS assay to identify small molecule antagonists of the retinoid acid receptor (RAR) signaling pathway - cell viability counter screen (AID 1159551). Note: nearly all actives have a fitted effect of over 35% in size. Note: potency is the fitted concentration of half-maximal effect. An outline of the steps:
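C3RL4 cells were seeded overnight at 37 C, then treated with compounds plus 1 uM (final) retinol for 6 h at 37 C. Viability was read as ATP by CellTiter-Glo luminescence after 30 min at room temperature.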

A short description of assay [3]: qHTS assay to identify small molecule antagonists of the retinoic acid receptor (RAR) signaling pathway (AID 1159552; note: nearly all actives have a fitted effect of over 50% in size; note: potency is the fitted concentration of half-maximal effect). An outline of the steps: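 Retinol signaling pathway inhibitors screened in C3RL4 RARE-luciferase reporter cells seeded overnight at 37 C, then compounds added with 1 uM (final) retinol as pathway substrate. After 6 hr at 37 C, luciferase luminescence read after 30 min at room temperature.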

Assay [4] in a line: qHTS assay to identify small molecule antagonists of the estrogen related receptor (ERR) signaling pathway from Tox21 library - cell viability counter screen (AID 1224834). Note: nearly all actives have a fitted effect of over 30% in size. Note: potency is the fitted concentration of half-maximal effect. An outline of the steps:
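ERR reporter cells were plated 6 h before compound addition, then exposed to test compounds in DMSO for 17.5 h at 37 C. Viability was read as CellTiter-Fluor fluorescence after a 30-minute incubation at 37 C.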

Assay [5] has as its target Luciferin 4-monooxygenase (Photinus pyralis) (UniProt P08659). Nature of the assay: qHTS assay to identify small molecule inhibitors of firefly luciferase (AID 1224835). Note: nearly all actives have a fitted effect of over 25% in size. Note: potency is the fitted concentration of half-maximal effect. An outline of the steps: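 Inhibition of purified Photinus luciferase is measured by luminescence. Substrate levels (D-luciferin, ATP) sit at their KM values. Each compound is tested in a concentration series.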

Assay [6] is described as follows: qHTS assay to identify small molecule agonists of the constitutive androstane receptor (CAR) signaling pathway - cell viability counter screen (AID 1224836). Note: nearly all actives have a fitted effect of over 45% in size. Note: potency is the fitted concentration of half-maximal effect. An outline of the steps: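 HepG2 cells stably carrying hCAR and a CYP2B6-2.2kb reporter; 15-concentration compounds plus PK11195 (final 0.75 uM), 23 hr at 37 C/5% CO2. Viability read by CellTiter-Fluor fluorescence.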

Assay [7] is described as follows: qHTS assay to identify small molecule antagonists of the constitutive androstane receptor (CAR) signaling pathway - cell viability counter screen (AID 1224837). Note: nearly all actives have a fitted effect of over 45% in size. Note: potency is the fitted concentration of half-maximal effect. An outline of the steps: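 HepG2 cells stably expressing hCAR and a CYP2B6-2.2kb reporter were plated and pre-incubated 4 hr at 37 C/5% CO2, then given compounds at 15 concentrations plus 50 nM CITCO (final). After 23 hr, viability was read by CellTiter-Fluor fluorescence.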

In assay [8] the target is Nuclear receptor subfamily 1 group I member 3 (Homo sapiens) (UniProt Q14994). Briefly: qHTS assay to identify small molecule antagonists of the constitutive androstane receptor (CAR) signaling pathway (AID 1224838). Note: nearly all actives have a fitted effect of over 40% in size. Note: potency is the fitted concentration of half-maximal effect. An outline of the steps:
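HepG2 cells stably co-transfected with hCAR and a CYP2B6-2.2kb luciferase reporter were seeded 4 h before compound addition at 15 concentrations. Cells were stimulated with 50 nM CITCO (final) for 24 h at 37 C; luciferase luminescence was then read.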

The target is the same in assay [9]. Nature of the assay: qHTS assay to identify small molecule agonists of the constitutive androstane receptor (CAR) signaling pathway (AID 1224839). Note: nearly all actives have a fitted effect of over 15% in size. Note: potency is the fitted concentration of half-maximal effect. An outline of the steps: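 HepG2 cells stably co-transfected with hCAR and a CYP2B6-2.2kb luciferase reporter; compounds at 15 concentrations with 0.75 uM PK11195 present. After 24 hr at 37 C, luciferase read by ONE-Glo luminescence.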

Assay [10] can be described thus: qHTS assay to identify small molecule antagonists of the estrogen related receptor signaling pathway with the pleiotropic PPARgamma coactivator (PGC) from Tox21 10K library - cell viability counter screen (AID 1224840; active = well fitted cell-killing curve with a large enough effect in the repeat runs, not every such curve was filed as active; note: nearly all actives have a fitted effect of over 40% in size; note: potency is the fitted concentration of half-maximal effect). An outline of the steps:
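PGC/ERR cells were seeded at 2,000 cells/well and left 6 hours at 37 C/5% CO2 before pin-tool addition of compounds in DMSO. After 17.5 hours at 37 C, CellTiter-Fluor was added and fluorescence read 30 minutes later.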

Assay [11] in a line: qHTS assay to identify small molecule antagonists of the estrogen related receptor signaling pathway with the pleiotropic PPARgamma coactivator (PGC) from Tox21 10K library (AID 1224841; call rule not given here; note: actives are mostly falling curves and most rising ones were filed inactive; nearly all actives have a fitted effect of over 50% in size; note: potency is the fitted concentration of half-maximal effect). An outline of the steps: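 PGC/ERR reporter cells were seeded at 2,000 cells/well and held 6 hours at 37 C/5% CO2 before pin-tool addition of compounds in DMSO. After 18 hours at 37 C, One-Glo was added and luminescence read after 30 minutes at room temperature.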

Assay [12] is described as follows: qHTS assay to identify small molecule agonists of the estrogen related receptor signaling pathway with the pleiotropic PPARgamma coactivator (PGC) from Tox21 10K library (AID 1224842). Note: nearly all actives have a fitted effect of over 15% in size. An outline of the steps: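 Luminescence from One-Glo (30 min, room temperature) measured after PGC/ERR cells had 18 h at 37 C with pinned compound (23 nL in DMSO). Cells had been seeded at 2,000 per well and pre-incubated 6 h.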

In assay [13] the target is Thyrotropin receptor (Homo sapiens) (UniProt P16473). Briefly: qHTS assay to identify small molecule agonists of the thyroid stimulating hormone receptor (TSHR) signaling pathway (AID 1224843; calls by dose curve; note: nearly all actives have a fitted effect of over 45% in size; note: potency is the fitted concentration of half-maximal effect). An outline of the steps: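 Screening of the Tox21 10K collection used HEK293 cells engineered with TSHR at 800 cells per well. After a 30-min room-temperature compound exposure, HTRF cAMP reagents were added and fluorescence recorded 1 h later.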

Assay [14] can be described thus: qHTS assay to identify small molecule agonists of the retinoic acid receptor (RAR) signaling pathway (AID 1159553). An outline of the steps:
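C3RL4 cells carrying a RARE luciferase reporter were plated overnight at 37 C, then exposed to compounds in DMSO for 6 hr at 37 C and 5% CO2. Luminescence was read 30 min after luciferase reagent addition at room temperature.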

Assay [15] in a line: qHTS assay to identify small molecule antagonists of the estrogen related receptor (ERR) signaling pathway - cell viability counter screen (AID 1224818).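 Note: series mostly up to about 46 µM; viability measured after 17.5 h of compound exposure.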 An outline of the steps: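 ERR reporter cells plated 6 h at 37 C/5% CO2, then compounds in DMSO pin-transferred and incubated 17.5 h at 37 C. Viability read as CellTiter-Fluor fluorescence after 30 min at 37 C.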
Assay [16] in a line: qHTS assay to identify small molecule antagonists of the estrogen related receptor signaling pathway with the pleiotropic PPARgamma coactivator (PGC) cell viability counter screen (AID 1224822; note: series mostly up to about 46 µM). An outline of the steps: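 PGC/ERR cells were seeded at 2,000 cells/well, rested 6 h at 37 C/5% CO2, then given compounds in DMSO by pin tool and incubated 17.5 h at 37 C. Viability came from CellTiter-Fluor fluorescence after 30 min.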

“And” between values parts separate entries of the source, which are not always exact repeats. Equal entries are not always repeated. Inconclusive results are not listed. The source holds several records for some structures; these can differ, active in one and inactive in another. The source made the active and inactive calls. Unless noted, calls come from the whole dose curve; as a rule, active = well fitted curve in the direction sought with a large enough effect in the repeat runs; inconclusive = weak or mixed curves; inactive = no such curve, though single readings can be large; an effect the other way counts as inactive or inconclusive.

Sequence of Luciferin 4-monooxygenase (Photinus pyralis) (P08659 whole entry, looked up): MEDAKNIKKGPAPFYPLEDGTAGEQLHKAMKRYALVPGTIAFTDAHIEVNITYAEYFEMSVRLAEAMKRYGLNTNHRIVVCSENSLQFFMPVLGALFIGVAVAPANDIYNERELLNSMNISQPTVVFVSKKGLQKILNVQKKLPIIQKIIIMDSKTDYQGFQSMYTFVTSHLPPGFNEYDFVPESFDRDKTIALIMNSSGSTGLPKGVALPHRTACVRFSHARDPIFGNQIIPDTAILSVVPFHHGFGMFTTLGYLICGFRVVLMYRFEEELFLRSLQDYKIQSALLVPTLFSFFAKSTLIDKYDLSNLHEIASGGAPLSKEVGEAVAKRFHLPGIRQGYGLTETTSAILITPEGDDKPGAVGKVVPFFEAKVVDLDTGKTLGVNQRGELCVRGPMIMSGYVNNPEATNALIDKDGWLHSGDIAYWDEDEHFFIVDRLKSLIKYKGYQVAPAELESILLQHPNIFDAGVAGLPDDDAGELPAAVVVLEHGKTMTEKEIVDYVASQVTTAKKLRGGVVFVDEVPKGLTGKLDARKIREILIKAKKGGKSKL
Sequence of Thyrotropin receptor (Homo sapiens) (P16473 whole entry, looked up): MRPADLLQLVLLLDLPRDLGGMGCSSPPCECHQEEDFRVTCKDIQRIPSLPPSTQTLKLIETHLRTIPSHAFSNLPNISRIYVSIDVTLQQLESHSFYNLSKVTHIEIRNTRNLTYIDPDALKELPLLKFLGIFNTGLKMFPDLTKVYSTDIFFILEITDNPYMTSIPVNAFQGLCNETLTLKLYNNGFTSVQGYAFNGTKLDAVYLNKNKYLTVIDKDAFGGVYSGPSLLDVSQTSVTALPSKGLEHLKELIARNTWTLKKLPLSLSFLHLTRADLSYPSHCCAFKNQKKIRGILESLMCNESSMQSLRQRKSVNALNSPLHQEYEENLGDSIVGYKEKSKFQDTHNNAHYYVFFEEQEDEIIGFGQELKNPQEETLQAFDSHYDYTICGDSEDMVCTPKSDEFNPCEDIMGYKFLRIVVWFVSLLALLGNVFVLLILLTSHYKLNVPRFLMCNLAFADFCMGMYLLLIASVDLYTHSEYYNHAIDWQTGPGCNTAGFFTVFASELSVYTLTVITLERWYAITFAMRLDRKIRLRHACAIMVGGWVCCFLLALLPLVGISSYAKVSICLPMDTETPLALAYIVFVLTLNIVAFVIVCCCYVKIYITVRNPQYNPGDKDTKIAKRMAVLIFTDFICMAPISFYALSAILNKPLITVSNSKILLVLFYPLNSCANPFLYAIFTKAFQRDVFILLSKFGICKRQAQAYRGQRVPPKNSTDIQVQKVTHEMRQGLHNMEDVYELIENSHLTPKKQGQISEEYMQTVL
Sequence of Nuclear receptor subfamily 1 group I member 3 (Homo sapiens) (Q14994 whole entry, looked up): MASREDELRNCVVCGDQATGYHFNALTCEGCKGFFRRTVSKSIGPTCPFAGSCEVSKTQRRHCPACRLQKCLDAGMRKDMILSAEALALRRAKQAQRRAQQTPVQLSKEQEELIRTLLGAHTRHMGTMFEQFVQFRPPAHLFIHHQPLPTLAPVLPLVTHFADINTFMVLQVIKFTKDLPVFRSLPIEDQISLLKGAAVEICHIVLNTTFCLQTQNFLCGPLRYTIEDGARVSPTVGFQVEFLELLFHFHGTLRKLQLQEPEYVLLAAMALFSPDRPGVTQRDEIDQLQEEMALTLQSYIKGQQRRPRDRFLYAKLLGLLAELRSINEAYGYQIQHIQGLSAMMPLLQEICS

`O=[N+]([O-])c1ccc(Cl)c(Cl)c1Cl`: the Potency entry in assay [1], in [2], in [3], in [4], in assay [5] and in assay [6] was “inactive” throughout. Further, the Potency entry in [7], in [8], in assay [9], in assay [10], in assay [11] and in assay [12] was “inactive” each time. Also, the Potency entry in [13] was “inactive”.
Regarding `Oc1ccc2[nH]cc(CCCCN3CC=C(c4ccccc4)CC3)c2c1`, the Potency entry in assay [1], in [2], in assay [3], in assay [14], in [6] and in [7] was “inactive” in each case. For the same compound, the Potency result in [12] and in [13] was “inactive” throughout. The Potency in assay [11] was 5.96 µM (active).
As for `O=[N+]([O-])c1cc(C(F)(F)F)c(Cl)c([N+](=O)[O-])c1Nc1ncc(C(F)(F)F)cc1Cl`, the Potency in [1] was 7.76 µM (active); in assay [2] it was 54.5 µM (active); in [3], 30.6 µM (active); in [4], 27.3 µM (active); in [6], 15.4 µM (active); in assay [7] it was 15.4 µM (active). The Potency is 13.7 µM (active) in assay [8] and 8.63 µM (active) in assay [10].
Take `BrCC(Br)(Br)Br`: the Potency entry in assay [1], in assay [2], in assay [3], in assay [4], in assay [6] and in [7] was “inactive” in each case. Further, the Potency entry in assay [8], in assay [10], in assay [11] and in assay [12] was “inactive” throughout.
For `CC#C[C@]1(O)CC[C@H]2[C@@H]3C[C@H](C)C4=CC(=O)CC[C@]4(C)[C@H]3CC[C@@]21C`, the Potency result in [1], in assay [2], in assay [14], in assay [5], in [6] and in [7] was “inactive” in each case. The Potency entry in assay [9], in assay [10] and in [13] was “inactive” each time. The Potency in assay [3] is 13.3 µM (active).
Turning to `CC(=O)[O][Pb]([c]1ccccc1)([c]1ccccc1)[c]1ccccc1`, the Potency in [1] was 2.45 µM (active); in [2] it was 9.69 µM (active); in assay [3], 0.486 µM (active); in assay [4] it was 2.73 µM (active); in [5], 22.4 µM (active); in assay [6], 5.45 µM (active). Also, the figures for the Potency in assay [7], in assay [8] and in assay [10] were 7.7 µM (active), 1.54 µM (active) and 3.06 µM (active), respectively. In addition, the Potency entry in assay [9] is “inactive”.
As for `CC(Cc1ccc(O)cc1)NCC(O)c1cc(O)cc(O)c1` (stereo unspecified), the Potency result in assay [1], in assay [2], in assay [14], in assay [15], in assay [16] and in assay [4] was “inactive” each time. Moreover, the Potency result in [5], in assay [6], in [7], in assay [8], in assay [9] and in assay [10] was “inactive” each time. In addition, the Potency in assay [13] is 841 nM (active).
`CC(C)C(Nc1ccc(C(F)(F)F)cc1Cl)C(=O)OC(C#N)c1cccc(Oc2ccccc2)c1` (stereo unspecified): the Potency result in assay [1], in [2], in assay [3], in [4], in assay [5] and in assay [6] was “inactive” throughout. Moreover, the Potency result in assay [7], in assay [8] and in [10] was “inactive” throughout.
Consider `O=C(N[C@@H]1N=C(c2ccccc2F)c2cccc3c2N(CC3)C1=O)c1cc2ccccc2[nH]1`, for which the Potency result in [1], in assay [2], in assay [3], in [14], in assay [6] and in assay [7] was “inactive” each time. The Potency result in [8], in assay [10] and in assay [13] was “inactive” each time. Moreover, the Potency in assay [5] is 9.77 µM (active).
`Cc1ccc2cc3c(ccc4ccccc43)c3c2c1CC3`: the Potency entry in assay [1], in [2], in [3], in assay [4], in assay [6] and in assay [9] was “inactive” in each case. The Potency entry in assay [10] and in assay [13] was “inactive” in each case. The Potency in assay [5] was 11.3 µM (active); in [8], 0.865 µM (active).
As to `CCOC(=O)Cc1ccccc1`, the Potency result in assay [1], in assay [2], in [3], in [4], in assay [5] and in assay [6] was “inactive” each time. Moreover, the Potency entry in assay [7], in [8], in assay [9], in assay [10] and in [13] was “inactive” each time.
On to `O=S1OCC2C(CO1)C1(Cl)C(Cl)=C(Cl)C2(Cl)C1(Cl)Cl` (stereo unspecified), for which the Potency in assay [1] was 48.9 µM (active); in assay [2], 54.5 µM (active); in assay [3], 48.6 µM (active) and 54.4 µM (active); in [4] it was 54.5 µM (active); in assay [9] it was 30.7 µM (active) and 17.2 µM (active); in [13] it was 4.33 µM (active) and 8.63 µM (active). For the same compound, the Potency result in assay [5], in assay [6], in [7] and in assay [8] was “inactive” in each case.
As to `O=C1C(Cl)=C(Cl)C(=O)C(Cl)=C1Cl`, the Potency is 38.9 µM (active) in assay [1]; 60.9 µM (active) and inactive in assay [2]; 54.3 µM (active) and 61.1 µM (active) in assay [3]; 34.2 µM (active) and 30.6 µM (active) in assay [4]; 31.6 µM (active) and 15.9 µM (active) in assay [5]; 54.3 µM (active) and inactive in [10]. Also, the Potency is 60.9 µM (active) and inactive in assay [11]; 27200 nM (active) in assay [13]. In addition, the Potency result in [7], in assay [8] and in assay [9] was “inactive” each time.
With `COC(=O)/C=C(\C)OP(=O)(OC)OC`, the Potency entry in assay [1], in [2], in assay [3], in assay [4], in assay [5] and in [6] was “inactive” each time. Besides, the Potency result in [7], in assay [8], in assay [9], in assay [10], in assay [12] and in assay [13] was “inactive” throughout.
`CN(C)C(=S)SSC(=S)N(C)C`: the Potency in assay [1] was 272 nM (active) and 692 nM (active) and 268 nM (active); in assay [2], 67.6 µM (active); in assay [3] it was 214 nM (active) and 306 nM (active); in [4], 339 nM (active) and 433 nM (active) and 473 nM (active); in [5], 2.21 µM (active) and 1.26 µM (active) and 1.55 µM (active); in assay [6], 339 nM (active) and 486 nM (active) and 531 nM (active). Also, the Potency in assay [7] is 269 nM (active) and 344 nM (active) and 422 nM (active); in assay [8], 191 nM (active) and 386 nM (active) and 473 nM (active); in [10], 214 nM (active) and 243 nM (active) and 266 nM (active). In assay [9], the Potency entry is “inactive”.
